Test results taken from PubChem BioAssay AID1259311 (ICCB-Longwood Screening Facility, Harvard Medical School, 2017).
“And” between values parts separate entries of the source, which are not always exact repeats. Equal values may be shown once. The campaign covered roughly 330,000 compounds. About 1,100 (0.33%) were called active. No stated cut-off is given here; in the data, active means inhibition above about 85%; inactive means the rest. What follows is part of a selection rich in actives, with near analogues and random picks from the rest.

assay: growth inhibition of S. aureus RN4220, primary screen, OD600 (AID 1259311); conditions: OD600, 16 h, active compounds read high;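 further: plate controls were untreated cells for no effect and reference antibiotic for full effect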

| SMILES | inhibition |
| --- | --- |
| N#CC(=NNc1ccc(Cl)cc1)C(=O)c1ccccc1 | 100% (active) |
| Cc1c(NC(=O)C(=O)C=C(O)c2ccccc2)c(=O)n(-c2ccccc2)n1C | -0.817% (inactive) |
| CCN1CC2C3C(=O)N(Cc4ccccc4)C(=O)C3[C@](C)(C1=O)N2C(=O)c1ccc(C)cc1 (some centres undefined) | 3.51% (inactive) |
| O=C(NN=Cc1cccc(OCC(=O)N2CCCC2)c1)C(=O)Nc1ccccc1F | 5.07% (inactive) |
| NC(Cc1ccc(O)cc1)c1cn(C(CCC(=O)O)C(=O)N2CCNCC2)nn1 (centres undefined) | 3.88% (inactive) |
| Cc1[nH]c2ccccc2c1C=NNC(=O)CNC(=O)c1cccs1 | 2.5% (inactive) |
| Cc1nc2c(-c3ccccc3)c(C)[nH]n2c(=O)c1Cl | 5.58% (inactive) |
| Cc1cc(C(=O)CCl)c(C)n1CC1COc2ccccc2O1 (centres undefined) | 93.5% (active) |
| CC(=NNC(=O)CNS(=O)(=O)c1ccc(C)cc1)c1cccc([N+](=O)[O-])c1 | -3.24% (inactive) |
| O=C(NN=Cc1cc(Cl)cc([N+](=O)[O-])c1O)c1cccc(S(=O)(=O)N2CCOCC2)c1 | 5.65% (inactive) |
| Oc1ccc(Br)cc1C=Nn1c(COc2ccccc2)n[nH]c1=S | 5.82% (inactive) |
| COc1cccc(C=NNC(=O)CNC(=O)C2COc3ccccc3O2)c1O (centres undefined) | 2.29% (inactive) |
| N#CC(=NNc1ccc(Cl)cc1)C(=N)N1CCCCC1 | -2.55% (inactive) |
| CC(C)c1nnc(NC(=O)COC(=O)/C=C/c2ccc([N+](=O)[O-])cc2)s1 | -2.74% (inactive) |
| Cc1ccc(OCC(=O)NCCCNC(=O)c2ccco2)cc1C | -1.59% (inactive) |
| CC1CN(C(=S)Nc2ccccc2F)CC(C)O1 (centres undefined) | -2.44% (inactive) |
| Cc1[nH]n(-c2cccc(Cl)c2)c(=O)c1-c1ccc(Cl)cc1 | 106% (active) |

| SMILES | inhibition |
| --- | --- |
| Cc1cccc(C(=O)Oc2ccccc2C=NNc2ccc([N+](=O)[O-])cc2)c1 | -8.66% (inactive) |
| CON=Cc1ccc(N2CCOCC2)c([N+](=O)[O-])c1 | 6.02% (inactive) |
| O=C(Cc1ccccc1)NNC1CC(=O)N(c2ccc(Br)cc2)C1=O (centres undefined) | 4.24% (inactive) |
| Cc1cccc(-n2c(C)cc(C=NO)c2C)c1 | -4.73% (inactive) |
| COc1ccc(CS(=O)/C(Cl)=C(/Cl)C(=O)Nc2ccc(OC)nc2)cc1 (centres undefined) | 1.8% (inactive) |
| Cc1cccc(NC(=NS(=O)(=O)c2ccccc2)c2ccccc2)n1 | -0.262% (inactive) |
| Cc1ccc(N2C(=O)C3N=NN(CC(=O)N4N=C(c5cccc6ccccc56)CC4c4ccccc4)C3C2=O)cc1 (centres undefined) | 1.33% (inactive) |
| Cc1cc(C(=O)NN=Cc2ccncc2)c(C)o1 | -0.256% (inactive) |
| Cc1c(CCOC(=O)CC23CC4CC(CC(C)(C4)C2)C3)sc[n+]1Cc1ccc([N+](=O)[O-])cc1 | 100% (active) and 99.7% (active) |
| COc1ccc(C(=O)NN=Cc2ccc(OC(=O)c3cccc4ccccc34)c([N+](=O)[O-])c2)cc1 | 95.4% (active) |
| Cc1nn(Cc2ccc(F)cc2)c(Cl)c1C=NNC(=O)c1cccnc1 | 4.34% (inactive) |
| COc1ccc(NC(=O)ON=Cc2ccc(Br)cc2)cc1 | 5.53% (inactive) |
| CCCOc1ccc(NC=CC(=O)C(C)(C)C)cc1 | 7.56% (inactive) |
| Cc1cccc(NC(=S)Nc2ccc(Cl)c(Cl)c2)c1 | 98.8% (active) |
| CCCc1ccc(OCC(=O)NNC(=S)NC(=O)c2ccco2)cc1 | 102% (active) |
| CC(N)=C(C#N)C(=O)CSc1ccccc1F | 5.44% (inactive) |
| Cc1ccc(N2C(=O)N3C(c4ccc(Br)cc4)C4C(=O)N(C(C)(C)C)C(=O)C4[C@]3(C)C2=O)cc1 (some centres undefined) | 5.35% (inactive) |
